Compounds with a hit are over-represented: about 0.4% of the library has one in this group of screens.
EPAC2 ag: agonists of human EPAC2 (RAPGEF4); 360,000 compounds, 0.079% hits; AID 720711; Q8WZA2; EPAC2 activation, biochemical qHTS; response scale: 100% = 6.5 mM cAMP response; Potency, µM (series often up to 154 µM), inactives show at the top dose activation, hits mostly activators; note: nearly all actives have a fitted effect of over 50% in size
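In this primary screen, activation is scored as increased exchange of BODIPY-GDP from Rap1B by 100 nM EPAC2, with 50 uM GDP as competitor. Signal is normalized to the 6.5 mM cAMP agonist control.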
EPAC1 antagonist: antagonists of human EPAC1; O95398; 360,000 compounds, 0.14% hits; AID 720709; Potency, µM (highest dose often 115 µM), inactives show at the highest dose activity change, negative = inhibition, hits mostly inhibitors; EPAC1 GEF assay, Rap1b-BODIPY-GDP exchange fluorescence;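 note: plate controls were vehicle for no effect and positive control for full effect; nearly all actives have a fitted effect of over 50% in size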
Target sequence (O95398 whole entry, looked up): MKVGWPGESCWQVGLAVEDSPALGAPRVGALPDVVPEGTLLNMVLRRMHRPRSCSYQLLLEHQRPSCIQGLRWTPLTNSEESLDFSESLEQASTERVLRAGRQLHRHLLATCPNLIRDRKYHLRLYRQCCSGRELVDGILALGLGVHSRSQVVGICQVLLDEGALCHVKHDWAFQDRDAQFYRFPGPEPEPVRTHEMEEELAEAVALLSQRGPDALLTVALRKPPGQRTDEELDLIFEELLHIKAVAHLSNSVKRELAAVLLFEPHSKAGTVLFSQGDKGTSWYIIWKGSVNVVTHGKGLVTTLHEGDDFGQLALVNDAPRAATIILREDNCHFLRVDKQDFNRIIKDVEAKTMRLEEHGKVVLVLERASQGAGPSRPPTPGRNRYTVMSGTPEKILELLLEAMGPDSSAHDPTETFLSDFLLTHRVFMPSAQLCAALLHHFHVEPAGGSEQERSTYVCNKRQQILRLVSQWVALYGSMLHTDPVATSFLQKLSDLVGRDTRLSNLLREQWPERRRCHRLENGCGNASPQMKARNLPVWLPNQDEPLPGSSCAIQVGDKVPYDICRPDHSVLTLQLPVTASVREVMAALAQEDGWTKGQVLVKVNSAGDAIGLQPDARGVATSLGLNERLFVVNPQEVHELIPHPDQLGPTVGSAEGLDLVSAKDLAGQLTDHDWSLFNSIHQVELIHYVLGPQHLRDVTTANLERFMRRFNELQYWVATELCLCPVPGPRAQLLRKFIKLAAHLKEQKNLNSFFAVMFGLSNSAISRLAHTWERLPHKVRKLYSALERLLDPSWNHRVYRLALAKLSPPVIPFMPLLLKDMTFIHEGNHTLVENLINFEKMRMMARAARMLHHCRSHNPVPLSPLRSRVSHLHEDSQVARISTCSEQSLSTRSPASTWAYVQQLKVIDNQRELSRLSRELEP
EPAC2 antag: blocks human EPAC2 exchange factor; Potency, µM (doses to about 114 µM), for the others: at the highest dose activity, negative = inhibition, usual class: inhibitors; EPAC2 GEF exchange of Rap1B-BODIPY-GDP, fluorescence; AID 720708; 360,000 compounds, 0.18% hits; note: % is set by controls: 0 for no effect and ±100 for the full control effect; nearly all actives have a fitted effect of over 45% in size
EPAC1 ag: EPAC1 (human) agonism; EPAC1 agonist qHTS, biochemical assay; response scale: 100% = response to 6.5 mM cAMP; Potency, µM (titrated, usually from 154 µM), without a hit: at the top dose activation, most hits filed as activators; AID 720707; 360,000 compounds, 0.073% hits; note: nearly all actives have a fitted effect of over 60% in size
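Nucleotide exchange assay: 100 nM EPAC1 with 250 nM Rap1B loaded with BODIPY-GDP and 50 uM GDP, room temperature. Fluorescence (480/540 nm) read every 5 min for 30 min; signal change normalized to 6.5 mM cAMP as full agonist.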
ERG-DNA inh: inhibitors of human ERG Ets domain-DNA interaction | AID 624246 | 370,000 compounds, 0.028% hits | Potency, µM (top dose mostly 76.9 µM), without a hit: at the highest dose FP activity, negative = inhibition, usual class: inhibitors | fluorescence polarization, His-ERG Ets domain / labelled DNA | P11308; active = well fitted inhibition curve with a large enough effect in the polarisation, with a control signal flat; inconclusive = small, poorly fitted or top-dose-only effect, or effect the other way, or a change in a side signal; inactive = no such curve, though single readings can be large or run the other way; the % refers to the polarisation;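 note: polarization taken with two DNA probes labelled with fluorescein and Texas red; % of control where 0% means no effect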
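His-tagged ERG Ets domain (1 uM in the protein solution; 300mM KCl, 50mM Tris-HCl, 1mM EDTA, 1mM DTT, pH 7.5) received compound, then a probe mix of 5 nM fluorescein-DNA and 100nM Texas-615-DNA. Fluorescence polarization was read for both dyes.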
RGS4 inh: inhibitors of human regulator of G protein signaling 4 | P49798 | Transcreener GDP fluorescence polarization, RGS4-accelerated GTP hydrolysis | Potency, µM (series often up to 114 µM), for the others: at the highest dose activity change, negative = inhibition, hits mostly inhibitors | 390,000 compounds, 0.039% hits | AID 504845; note: % is set by controls: 0 for no effect and ±100 for the full control effect; nearly all actives have a fitted effect of over 75% in size
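MLSMR compounds (23 nl, pin-transferred) preincubated 10 min at room temperature with a 500nM (2x) first reagent, then RGS4 at 900nM (2x) plus Transcreener GDP mix added; fluorescence polarization (620/688 nm) read before and after 90 min at 30 °C.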
Numbers without * were called inactive; i = inactive; ? = inconclusive; nt = not tested or not shown; [ ] = remark or other dose. Unless noted, calls come from the whole dose curve; as a rule, active = well fitted curve in the direction sought with a large enough effect; inconclusive = small, poorly fitted or top-dose-only effect, or another doubt; inactive = no such curve, though single readings can be large; an effect the other way counts as inactive or inconclusive. Potency is the fitted concentration of half-maximal effect.

SMILES	EPAC2 ag	EPAC1 antagonist	EPAC2 antag	EPAC1 ag	ERG-DNA inh	RGS4 inh
O=C1c2cccc3c(N4CCCCC4)ccc(c23)C(=O)N1c1ccccc1O	100µM*	4.1%	1.2%	?	55.2%	-0.1%
CCOC(=O)c1ccccc1-c1csc(NS(=O)(=O)c2ccc(Cl)cc2)n1	7.6%	79.4µM*	-6.1%	-1.1%	-8.1%	-24.9%
CC1CC1c1ccc(/C=C(\C#N)C(=O)Nc2ccccc2Cl)o1 (stereo not given)	4.0%	-13.9%	4.7%	100µM*	-3.7%	4.4%
O=C(Nc1ccc(S(=O)(=O)Nc2nccs2)cc1)c1cc(-c2ccccc2Cl)nc2ccccc12	8.4%	-18.7%	-9.9%	9.9%	3.7%	-48.0%
Cc1ccccc1C1=C/C(=C(\SS/C(C(=O)c2ccc(OCC(=O)O)c(Cl)c2Cl)=C2\C=C(c3ccccc3C)SS2)C(=O)c2ccc(OCC(=O)O)c(Cl)c2Cl)SS1	-0.8%	50.1µM*	70.8µM*	0.2%	nt	?
O=C1C=C(NCCc2cc(Br)c(O)c(Br)c2)C(=O)c2ncccc21	-1.1%	50.1µM*	79.4µM*	15.1%	-20.7%	?
Nc1cc(=O)nc(SCC(=O)Nc2ccc(F)cc2)n1-c1ccccc1Cl	nt	nt	nt	nt	0.1%	-11.9%
N#C/C(=C\C1=C(N2CCOCC2)C(=C/c2cccc([N+](=O)[O-])c2)/CC1)C(=O)Nc1ccccc1F	-35.0%	5.3%	?	2.6%	-0.7%	18.0%
CN(CCc1ccccn1)C(=O)Nc1ccc(F)cc1	6.31µM*	4.2%	5.2%	1.0%	-2.9%	-3.3%
CCOC(=O)c1cc2c(ccn2C)n1CC(=O)N1CCN(c2cccc(C(F)(F)F)c2)CC1	-13.7%	56.2µM*	?	-29.3%	7.8%	-19.3%[11.4 µM]
COc1ccc(S(=O)(=O)N(CCO)c2ccccc2CN(C)C/C=C/c2ccc(Cl)cc2)cc1	nt	nt	nt	nt	nt	i
Cc1ccc(CCNC(=O)CN(c2ccc(C(C)C)cc2)S(=O)(=O)c2c(C)nn(C)c2C)cc1	nt	nt	nt	nt	3.9%	1.5%
CCOC(=O)C1=C(C)OC2(O)c3ccccc3C(=O)C12O (stereo not given)	?	?	-27.3%	1.3%	-0.8%	-17.0%
CCOc1ccc(NC(=O)Cn2nc(CC)n3c(cc4sccc43)c2=O)cc1	nt	nt	nt	nt	-1.2%	-10.1%
O=C(Cn1ccc(=O)[nH]c1=O)c1ccc([N+](=O)[O-])o1	?	7.0%	14.2%	100µM*	nt	nt
COc1cc(NC(=O)C(CC(C)C)NS(=O)(=O)c2ccc3c(c2)CCN3C(C)=O)cc(OC)c1 (stereo not given)	nt	nt	nt	nt	-1.9%	3.3%
CC(=O)N1CC=C2C(C#N)=C(N)C(C#N)(C#N)C(CCc3ccccc3)C2C1 (stereo not given)	23.8%	-1.6%	-22.0%	19.5%	5.7%	-1.7%[11.4 µM]
O=C(Nc1cccc(O)c1)c1ccc2c(c1)C(=O)N(Cc1ccco1)C2=O	-2.8%	-3.6%	1.0%	4.1%	-2.0%	-26.4%
CC(=O)Oc1ccc2c(c1)Oc1cc(OC(C)=O)ccc1C21OC(=O)c2ccccc21	i	?	39.8µM*	nt	?	-30.5%
CCNc1ccc2noc3c2c1C(=O)c1ccccc1-3	89.1µM*	415.0%	152.0%	112µM*	?	-41.3%
CCCCn1c(=O)[nH]c2nc3cc(N)ccc3nc2c1=O	100µM*	78.5%	116.7%	100µM*	?	?
Cc1cccn2c(/C=N/OCc3cccc(F)c3)c(-c3ccc(Cl)cc3)nc12	14.3%	-1.6%	10.9%	10.1%	3.6%	0.9%
COc1cc(/C=C(\C#N)c2nc3ccc(C)cc3[nH]2)c([N+](=O)[O-])cc1OC	6.0%	-18.5%	-3.8%	-5.6%	-17.8%	-7.5%
Cc1cccc(Cn2ccn(Cc3ccc(Cl)cc3)c(=O)c2=O)c1	nt	nt	nt	nt	5.5%	7.3%
Cc1[nH]n(-c2ncc(-c3ccccc3)s2)c(=O)c1C(c1ccc(Br)cc1)C(C#N)C#N (stereo not given)	2.7%	15.8µM*	-17.7%	10.0%	-8.3%	?
SMILES	EPAC2 ag	EPAC1 antagonist	EPAC2 antag	EPAC1 ag	ERG-DNA inh	RGS4 inh
COc1cccc(NC(=O)CCNC(=O)Cn2cnc3ccccc3c2=O)c1	nt	nt	nt	nt	10.5%	15.1%
COc1ccc(OC)c(/C=c2\sc3nc(-c4cccs4)nn3c2=O)c1	100µM*	-4.4%	204.7%	112µM*	-1.5%	-12.3%
COc1cc(/C=C2\SC(=S)N(NS(=O)(=O)c3ccccc3)C2=O)cc(OC)c1OC	5.3%	?	50.1µM*	3.0%	11.1%	-6.0%
Cc1[nH]c(=O)nc(NN=Cc2ccc(Cl)cc2)c1C(=O)Nc1ccc(Cl)cc1	31.6µM*	2.2%	20.4%	-5.4%	nt	-5.0%
CCNC(=S)N/N=C/c1sc(N2CCCCC2)nc1-c1cccs1	1.4%	89.1µM*	?	-52.2%	-0.5%	8.6%
c1ccc2c(c1)oc1c(-c3ccc4nccn4c3)cccc12	17.7%	-3.8%	10µM*	15.4%	nt	nt
CC(=O)O[C@H]1CC2(C)[C@@H](C[C@@H](O)[C@H]3[C@@]4(C)CC[C@@H](O)[C@@H](C)[C@@H]4CC[C@@]32C)C1=C(CCC=C(C)C)C(=O)O (stereo not given in full)	nt	nt	nt	nt	nt	-0.9%[56.9 µM]
Cc1cccc(N(Cc2ccccc2)C(=O)CSC(C)C(=O)Nc2cc(C)on2)c1 (stereo not given)	5.4%	-11.6%	-6.9%	112µM*	-11.5%	-0.9%
COC(=O)CCSc1nc2sc3c(c2c(=O)n1Cc1ccccc1)CCC(C(C)(C)C)C3 (stereo not given)	nt	nt	nt	nt	-1.9%	-34.0%
CC(C)(C)c1ccc(OCCn2c(CCNC(=O)C3CCCCC3)nc3ccccc32)cc1	nt	nt	nt	nt	nt	-15.8%
NC(=O)c1ccc2[nH]ccc2c1	nt	nt	nt	nt	nt	14.7%[56.9 µM]
O=C(O)CSc1cc(NS(=O)(=O)c2ccc(Cl)cc2)c2ccccc2c1O	?	?	79.4µM*	27.8%	-6.0%	?
O=C(O)c1cc(Cl)ccc1-c1ccc(/C=C/c2cc(C(F)(F)F)[nH]c(=O)n2)o1	100µM*	472.7%	272.9%	89.1µM*	9.3%	9.6%
CC1(C)N([O-])c2cc([N+](=O)[O-])ccc2[N+]1=O	8.4%	70.8µM*	?	0.8%	2.5%	-48.5%
O=C(/C=C/c1ccco1)Nc1cccc(C(=O)Nc2ccccc2C(=O)O)c1	-7.2%	50.1µM*	-8.8%	-7.7%	10.9%	-59.6%[56.9 µM]
COC(=O)CC1(c2ccc(OC)cc2)C(=O)c2ccccc2C1=O	4.3%	6.4%	44.7µM*	5.7%	-7.5%	-29.6%
O=C(CSc1ncnc2[nH]ncc12)Nc1cccc(Oc2ccccc2)c1	31.6µM*	?	3.0%	89.1µM*	4.2%	-1.0%
CC1=C(C(=O)Nc2ccc(C)cc2C)C(c2ccc(C(C)C)cc2)n2nc(C(F)(F)F)nc2N1 (stereo not given)	nt	nt	nt	nt	0.1%	2.5%
COc1ccc(/C(O)=C/C(=O)C(=O)NNC(=O)C(O)(c2ccccc2)c2ccccc2)cc1	3.4%	39.8µM*	1.2%	7.4%	-5.8%	-31.7%
CCOC(=O)C1CCCCN1Cc1cccc(OCc2ccccc2)c1 (stereo not given)	13.0%	-0.9%	-10.8%	0.7%	-2.6%	-23.2%

High-throughput results: PubChem BioAssay, National Center for Advancing Translational Sciences (NCATS)
